Consider four compounds from ChEMBL document CHEMBL1961873, “Compounds: GSK PKIS; Assays: Nanosyn kinase panel” (2012).

Test [1] deals with T1, Mitogen-activated protein kinase 12 (Homo sapiens) (UniProt P53778).
T1 sequence (whole entry): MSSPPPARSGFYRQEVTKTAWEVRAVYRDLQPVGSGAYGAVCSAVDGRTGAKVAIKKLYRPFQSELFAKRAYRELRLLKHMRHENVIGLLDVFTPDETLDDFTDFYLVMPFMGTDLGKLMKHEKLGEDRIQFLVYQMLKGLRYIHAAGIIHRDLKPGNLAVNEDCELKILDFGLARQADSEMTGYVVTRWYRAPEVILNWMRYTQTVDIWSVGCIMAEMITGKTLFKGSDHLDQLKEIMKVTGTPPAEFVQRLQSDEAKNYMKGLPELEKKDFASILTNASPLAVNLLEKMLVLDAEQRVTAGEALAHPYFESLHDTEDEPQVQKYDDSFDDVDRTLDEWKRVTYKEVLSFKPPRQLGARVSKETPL
The note with it: at 1 µM.

The target in test [2] is SRSF protein kinase 1 (Homo sapiens) (UniProt Q96SB4). The note with it: at 0.1 µM.
Sequence of SRSF protein kinase 1 (Homo sapiens) (Q96SB4 whole entry): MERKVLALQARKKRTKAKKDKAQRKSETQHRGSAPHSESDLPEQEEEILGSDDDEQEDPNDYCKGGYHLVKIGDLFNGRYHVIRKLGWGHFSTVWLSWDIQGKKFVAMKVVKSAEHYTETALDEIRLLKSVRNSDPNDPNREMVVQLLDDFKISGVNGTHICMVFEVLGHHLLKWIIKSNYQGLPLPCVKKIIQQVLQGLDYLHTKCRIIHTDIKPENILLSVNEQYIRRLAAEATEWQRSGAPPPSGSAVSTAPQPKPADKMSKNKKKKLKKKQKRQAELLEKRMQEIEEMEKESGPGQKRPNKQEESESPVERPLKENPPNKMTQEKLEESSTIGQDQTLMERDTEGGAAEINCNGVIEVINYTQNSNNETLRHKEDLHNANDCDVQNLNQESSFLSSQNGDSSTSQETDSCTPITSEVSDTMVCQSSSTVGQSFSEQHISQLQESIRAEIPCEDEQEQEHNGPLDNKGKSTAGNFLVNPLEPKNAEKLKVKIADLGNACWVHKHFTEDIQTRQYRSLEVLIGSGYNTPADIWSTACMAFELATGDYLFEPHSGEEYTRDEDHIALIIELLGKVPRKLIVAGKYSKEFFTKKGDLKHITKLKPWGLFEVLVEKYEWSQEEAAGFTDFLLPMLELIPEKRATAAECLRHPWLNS
For test [3] the target is unchanged. The note with it: at 1 µM.
The target in test [4] is Phosphatidylinositol 4,5-bisphosphate 3-kinase catalytic subunit alpha isoform (Homo sapiens) (UniProt P42336). The note with it: at 0.1 µM.
Sequence of Phosphatidylinositol 4,5-bisphosphate 3-kinase catalytic subunit alpha isoform (Homo sapiens) (P42336 whole entry, canonical isoform): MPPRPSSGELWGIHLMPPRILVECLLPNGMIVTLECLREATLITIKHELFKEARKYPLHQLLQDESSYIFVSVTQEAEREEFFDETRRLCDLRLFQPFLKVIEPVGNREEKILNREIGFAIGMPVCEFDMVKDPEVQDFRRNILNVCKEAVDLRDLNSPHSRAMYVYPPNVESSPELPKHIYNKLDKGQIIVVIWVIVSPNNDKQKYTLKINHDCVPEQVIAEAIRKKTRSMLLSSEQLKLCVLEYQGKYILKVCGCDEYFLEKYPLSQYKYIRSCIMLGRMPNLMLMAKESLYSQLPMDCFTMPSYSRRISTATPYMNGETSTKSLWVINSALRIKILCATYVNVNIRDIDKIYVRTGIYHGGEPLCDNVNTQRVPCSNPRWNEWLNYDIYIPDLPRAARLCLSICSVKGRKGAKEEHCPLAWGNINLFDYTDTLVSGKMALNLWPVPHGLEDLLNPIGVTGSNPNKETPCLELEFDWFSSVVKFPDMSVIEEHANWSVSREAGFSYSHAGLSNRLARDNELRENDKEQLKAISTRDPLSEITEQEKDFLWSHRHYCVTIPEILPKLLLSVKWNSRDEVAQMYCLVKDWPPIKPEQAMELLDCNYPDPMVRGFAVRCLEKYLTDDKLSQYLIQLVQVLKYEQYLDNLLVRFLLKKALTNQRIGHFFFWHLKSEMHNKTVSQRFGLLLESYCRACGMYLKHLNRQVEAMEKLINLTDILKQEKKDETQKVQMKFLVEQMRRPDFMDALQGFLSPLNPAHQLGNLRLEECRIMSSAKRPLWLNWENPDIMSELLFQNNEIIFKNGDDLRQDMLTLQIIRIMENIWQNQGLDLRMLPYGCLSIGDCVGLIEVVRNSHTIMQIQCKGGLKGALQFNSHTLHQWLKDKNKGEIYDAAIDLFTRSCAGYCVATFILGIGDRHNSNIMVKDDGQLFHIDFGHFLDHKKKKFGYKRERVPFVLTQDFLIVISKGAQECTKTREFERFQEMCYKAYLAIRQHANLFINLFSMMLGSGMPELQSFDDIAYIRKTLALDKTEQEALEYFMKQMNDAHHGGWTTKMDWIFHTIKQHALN
Test [5] shares this target. The note with it: at 1 µM.
For test [6], the target named is T2, Phosphatidylinositol 4,5-bisphosphate 3-kinase catalytic subunit delta isoform (Homo sapiens) (UniProt O00329).
T2 sequence (whole entry): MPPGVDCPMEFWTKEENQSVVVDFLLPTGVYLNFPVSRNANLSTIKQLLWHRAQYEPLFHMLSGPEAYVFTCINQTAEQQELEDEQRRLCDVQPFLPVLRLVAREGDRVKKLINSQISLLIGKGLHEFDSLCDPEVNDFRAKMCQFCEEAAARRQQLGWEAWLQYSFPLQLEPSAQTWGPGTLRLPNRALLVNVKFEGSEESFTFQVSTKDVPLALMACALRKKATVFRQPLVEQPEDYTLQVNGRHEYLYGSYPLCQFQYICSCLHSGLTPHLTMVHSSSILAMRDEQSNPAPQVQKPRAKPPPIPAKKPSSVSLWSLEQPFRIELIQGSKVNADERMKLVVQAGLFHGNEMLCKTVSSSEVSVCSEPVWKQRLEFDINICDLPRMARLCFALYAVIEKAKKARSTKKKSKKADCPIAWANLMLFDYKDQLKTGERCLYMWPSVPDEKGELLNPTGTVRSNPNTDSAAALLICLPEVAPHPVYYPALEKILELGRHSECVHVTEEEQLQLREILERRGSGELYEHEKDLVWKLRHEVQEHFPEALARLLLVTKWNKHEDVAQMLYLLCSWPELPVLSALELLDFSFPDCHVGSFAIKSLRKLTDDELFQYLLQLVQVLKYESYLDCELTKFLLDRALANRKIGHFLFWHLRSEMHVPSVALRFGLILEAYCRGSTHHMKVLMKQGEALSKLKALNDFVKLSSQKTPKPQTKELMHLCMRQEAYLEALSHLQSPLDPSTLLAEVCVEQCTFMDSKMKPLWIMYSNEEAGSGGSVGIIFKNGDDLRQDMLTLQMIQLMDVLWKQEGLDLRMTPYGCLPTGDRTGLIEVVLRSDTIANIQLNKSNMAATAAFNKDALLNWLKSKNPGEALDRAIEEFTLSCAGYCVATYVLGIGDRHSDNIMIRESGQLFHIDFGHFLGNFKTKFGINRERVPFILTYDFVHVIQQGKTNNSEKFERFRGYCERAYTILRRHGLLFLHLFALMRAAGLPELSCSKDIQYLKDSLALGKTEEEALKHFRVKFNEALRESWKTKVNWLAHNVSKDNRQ
The note with it: at 0.1 µM.

Test [7] has as its target T2, Phosphatidylinositol 4,5-bisphosphate 3-kinase catalytic subunit delta isoform (Homo sapiens). The note with it: at 1 µM.
In test [8] the target is Phosphatidylinositol 4-kinase beta (Homo sapiens) (UniProt Q9UBF8). The note with it: at 0.1 µM.
Sequence of Phosphatidylinositol 4-kinase beta (Homo sapiens) (Q9UBF8 2-816 limits assumed): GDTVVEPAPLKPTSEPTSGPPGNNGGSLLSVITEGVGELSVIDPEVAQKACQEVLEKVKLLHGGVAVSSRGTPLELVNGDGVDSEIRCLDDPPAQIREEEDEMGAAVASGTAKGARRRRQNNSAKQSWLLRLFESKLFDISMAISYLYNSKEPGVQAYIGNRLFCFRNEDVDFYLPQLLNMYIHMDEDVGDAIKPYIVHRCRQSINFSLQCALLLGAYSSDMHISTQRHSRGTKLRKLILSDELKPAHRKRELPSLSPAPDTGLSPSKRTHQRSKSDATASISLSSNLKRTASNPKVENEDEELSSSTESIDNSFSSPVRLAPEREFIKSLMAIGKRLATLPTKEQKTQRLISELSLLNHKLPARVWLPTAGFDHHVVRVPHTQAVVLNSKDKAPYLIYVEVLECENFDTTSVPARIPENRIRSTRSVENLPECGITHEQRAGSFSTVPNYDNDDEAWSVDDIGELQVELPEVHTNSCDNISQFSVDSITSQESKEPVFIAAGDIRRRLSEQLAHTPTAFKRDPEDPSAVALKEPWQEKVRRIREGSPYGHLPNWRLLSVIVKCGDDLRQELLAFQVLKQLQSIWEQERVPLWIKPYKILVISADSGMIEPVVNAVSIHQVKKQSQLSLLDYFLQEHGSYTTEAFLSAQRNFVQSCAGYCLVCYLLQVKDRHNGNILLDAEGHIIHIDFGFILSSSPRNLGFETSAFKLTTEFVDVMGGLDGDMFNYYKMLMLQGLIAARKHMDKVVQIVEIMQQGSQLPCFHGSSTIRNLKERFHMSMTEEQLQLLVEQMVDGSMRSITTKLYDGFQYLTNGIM
Test [9] has the same target. The note with it: at 1 µM.
For test [10], the target named is Sphingosine kinase 1 (Homo sapiens) (UniProt Q9NYA1). The note with it: at 0.1 µM.
Sequence of Sphingosine kinase 1 (Homo sapiens) (Q9NYA1 whole entry): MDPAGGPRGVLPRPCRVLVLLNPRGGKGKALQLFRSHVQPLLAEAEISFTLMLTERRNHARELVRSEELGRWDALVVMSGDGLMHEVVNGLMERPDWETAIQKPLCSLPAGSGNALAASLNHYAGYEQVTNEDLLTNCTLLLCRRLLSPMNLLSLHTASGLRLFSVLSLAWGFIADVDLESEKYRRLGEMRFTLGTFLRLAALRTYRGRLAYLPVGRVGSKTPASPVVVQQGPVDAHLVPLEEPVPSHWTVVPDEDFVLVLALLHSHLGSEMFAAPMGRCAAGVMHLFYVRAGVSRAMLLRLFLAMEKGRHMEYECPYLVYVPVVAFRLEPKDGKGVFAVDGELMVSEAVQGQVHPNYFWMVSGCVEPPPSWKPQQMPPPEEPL
Test [11] shares this target. The note with it: at 1 µM.
The target of test [12] is T3, Sphingosine kinase 2 (Homo sapiens) (UniProt Q9NRA0).
T3 sequence (whole entry): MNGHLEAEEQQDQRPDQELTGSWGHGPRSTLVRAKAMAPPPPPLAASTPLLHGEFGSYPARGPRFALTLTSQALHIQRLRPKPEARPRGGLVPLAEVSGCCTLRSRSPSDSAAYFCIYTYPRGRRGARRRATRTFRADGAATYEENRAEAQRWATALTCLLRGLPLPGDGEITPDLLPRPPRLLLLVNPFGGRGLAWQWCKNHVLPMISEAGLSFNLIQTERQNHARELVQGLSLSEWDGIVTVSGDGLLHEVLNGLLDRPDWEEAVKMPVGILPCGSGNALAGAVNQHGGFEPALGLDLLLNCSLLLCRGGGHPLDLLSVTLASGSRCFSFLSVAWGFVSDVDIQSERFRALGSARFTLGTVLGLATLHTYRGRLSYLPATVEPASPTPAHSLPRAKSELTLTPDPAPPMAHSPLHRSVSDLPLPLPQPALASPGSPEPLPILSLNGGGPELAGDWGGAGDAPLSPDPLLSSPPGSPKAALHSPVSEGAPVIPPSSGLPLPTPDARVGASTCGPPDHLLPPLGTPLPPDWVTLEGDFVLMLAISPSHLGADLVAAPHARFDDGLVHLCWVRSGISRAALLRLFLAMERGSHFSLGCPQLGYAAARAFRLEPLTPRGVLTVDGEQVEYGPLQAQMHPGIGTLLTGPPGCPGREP
The note with it: at 0.1 µM.

In test [13] the target is T3, Sphingosine kinase 2 (Homo sapiens). The note with it: at 1 µM.
The target in test [14] is Casein kinase II subunit alpha (Homo sapiens) (UniProt P68400). The note with it: at 0.1 µM.
Sequence of Casein kinase II subunit alpha (Homo sapiens) (P68400 whole entry, looked up): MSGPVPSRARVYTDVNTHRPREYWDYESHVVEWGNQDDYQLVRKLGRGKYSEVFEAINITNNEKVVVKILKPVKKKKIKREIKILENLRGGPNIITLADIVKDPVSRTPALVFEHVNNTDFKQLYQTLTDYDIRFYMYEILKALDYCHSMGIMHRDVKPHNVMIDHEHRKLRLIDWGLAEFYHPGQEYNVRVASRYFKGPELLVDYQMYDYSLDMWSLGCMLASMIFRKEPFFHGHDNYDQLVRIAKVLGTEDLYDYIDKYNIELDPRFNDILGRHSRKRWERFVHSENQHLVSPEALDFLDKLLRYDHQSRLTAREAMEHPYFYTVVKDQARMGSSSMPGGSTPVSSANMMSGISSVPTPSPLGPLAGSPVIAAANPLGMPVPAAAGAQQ
For test [15] the target is unchanged. The note with it: at 1 µM.
The target in test [16] is T4, Inhibitor of nuclear factor kappa-B kinase subunit alpha (Homo sapiens) (UniProt O15111).
T4 sequence (whole entry): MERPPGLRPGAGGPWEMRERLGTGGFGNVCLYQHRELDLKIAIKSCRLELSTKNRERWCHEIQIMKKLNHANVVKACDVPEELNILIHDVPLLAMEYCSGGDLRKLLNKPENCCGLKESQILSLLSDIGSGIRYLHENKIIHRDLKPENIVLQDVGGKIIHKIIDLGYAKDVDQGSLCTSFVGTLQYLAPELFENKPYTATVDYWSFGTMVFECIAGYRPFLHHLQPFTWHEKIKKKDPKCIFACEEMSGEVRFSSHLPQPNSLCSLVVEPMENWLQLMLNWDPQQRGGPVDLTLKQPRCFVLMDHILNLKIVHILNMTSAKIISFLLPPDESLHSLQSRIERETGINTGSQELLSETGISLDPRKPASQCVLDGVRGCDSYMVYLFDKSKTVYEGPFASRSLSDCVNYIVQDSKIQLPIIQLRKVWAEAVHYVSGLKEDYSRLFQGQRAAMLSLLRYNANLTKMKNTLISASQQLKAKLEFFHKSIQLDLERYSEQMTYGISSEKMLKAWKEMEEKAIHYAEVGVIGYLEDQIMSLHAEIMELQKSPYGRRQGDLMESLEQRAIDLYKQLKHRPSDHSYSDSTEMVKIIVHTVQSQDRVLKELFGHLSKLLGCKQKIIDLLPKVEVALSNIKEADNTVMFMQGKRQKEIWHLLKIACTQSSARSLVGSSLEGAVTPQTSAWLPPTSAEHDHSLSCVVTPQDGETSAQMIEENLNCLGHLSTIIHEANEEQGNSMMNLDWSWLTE
The note with it: at 0.1 µM.

Test [17] deals with T4, Inhibitor of nuclear factor kappa-B kinase subunit alpha (Homo sapiens). The note with it: at 1 µM.
Test [18] has as its target T5, Inhibitor of nuclear factor kappa-B kinase subunit beta (Homo sapiens) (UniProt O14920).
T5 sequence (whole entry): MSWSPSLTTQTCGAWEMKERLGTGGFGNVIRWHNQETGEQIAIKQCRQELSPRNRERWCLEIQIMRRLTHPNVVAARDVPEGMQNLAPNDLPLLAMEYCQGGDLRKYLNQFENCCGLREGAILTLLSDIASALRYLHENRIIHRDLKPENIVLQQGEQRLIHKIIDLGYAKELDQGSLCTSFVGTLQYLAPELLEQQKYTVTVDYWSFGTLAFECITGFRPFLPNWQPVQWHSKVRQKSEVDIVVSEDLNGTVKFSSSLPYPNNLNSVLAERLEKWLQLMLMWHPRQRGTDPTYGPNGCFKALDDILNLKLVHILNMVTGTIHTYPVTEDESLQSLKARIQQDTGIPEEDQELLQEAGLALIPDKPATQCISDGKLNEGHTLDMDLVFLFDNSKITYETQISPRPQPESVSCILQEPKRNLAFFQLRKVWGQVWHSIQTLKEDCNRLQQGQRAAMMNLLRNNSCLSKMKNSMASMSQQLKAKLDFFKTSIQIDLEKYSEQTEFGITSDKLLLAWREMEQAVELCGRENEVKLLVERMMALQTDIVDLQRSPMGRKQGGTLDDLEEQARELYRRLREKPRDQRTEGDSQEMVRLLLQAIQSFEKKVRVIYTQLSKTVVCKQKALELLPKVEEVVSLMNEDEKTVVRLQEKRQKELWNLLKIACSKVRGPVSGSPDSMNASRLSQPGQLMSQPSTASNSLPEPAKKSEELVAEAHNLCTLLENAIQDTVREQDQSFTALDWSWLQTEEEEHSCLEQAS
The note with it: at 0.1 µM.

Test [19] concerns the target T5, Inhibitor of nuclear factor kappa-B kinase subunit beta (Homo sapiens). The note with it: at 1 µM.
For test [20], the target named is T6, Inhibitor of nuclear factor kappa-B kinase subunit epsilon (Homo sapiens) (UniProt Q14164).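 Note: mean inhibition of IKKε reported, from the GSK PKIS dataset.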
T6 sequence (whole entry): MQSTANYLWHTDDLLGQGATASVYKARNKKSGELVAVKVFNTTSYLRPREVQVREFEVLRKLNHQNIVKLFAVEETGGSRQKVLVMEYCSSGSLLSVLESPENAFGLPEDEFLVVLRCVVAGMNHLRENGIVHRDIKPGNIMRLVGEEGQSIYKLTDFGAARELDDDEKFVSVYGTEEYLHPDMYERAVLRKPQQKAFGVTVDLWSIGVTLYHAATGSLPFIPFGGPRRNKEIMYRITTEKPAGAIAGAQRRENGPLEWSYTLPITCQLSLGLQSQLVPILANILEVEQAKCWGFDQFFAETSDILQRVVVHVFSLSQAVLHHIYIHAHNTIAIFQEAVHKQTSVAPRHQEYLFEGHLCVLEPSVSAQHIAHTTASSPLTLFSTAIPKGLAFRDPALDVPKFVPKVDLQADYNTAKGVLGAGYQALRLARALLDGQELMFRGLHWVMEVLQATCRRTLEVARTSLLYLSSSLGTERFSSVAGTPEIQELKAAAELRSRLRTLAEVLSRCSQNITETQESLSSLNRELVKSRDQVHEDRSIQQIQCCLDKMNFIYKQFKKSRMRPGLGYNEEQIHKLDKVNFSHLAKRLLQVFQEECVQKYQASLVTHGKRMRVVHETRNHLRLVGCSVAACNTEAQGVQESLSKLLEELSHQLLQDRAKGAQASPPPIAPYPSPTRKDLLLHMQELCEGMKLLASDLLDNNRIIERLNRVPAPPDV
The note with it: at 0.1 µM.

SMILES strings stand for the structures.

For the compound `CCOc1nccc2c1nc(-c1nonc1N)n2CC`, the inhibition in test [1] is 3.14%; in test [2] it was 0.65%; in [3] it was 6.12%; in test [4] it was 2.9%; in test [5], 1.35%; in test [6] it was 0.56%. Besides, the inhibition in test [7] was 0.99%; in test [8] it was 7.22%; in test [9], 0.43%; in [10], 0.81%; in test [11], 7.65%; in [12], -0.3%. Besides, the inhibition in test [13] came to 0.06%; in test [14] it was 5.33%; in [15] it was 14.6%; in test [16] it was 2.3%; in [17], 3.59%; in test [18], 0.86%. Also, the figures for the inhibition in [19] and in test [20] were 5.41% and 7.17%, respectively.
For the compound `Nc1nccc(-c2c(-c3ccc(F)cc3)ncn2CCCN2CCOCC2)n1`, the inhibition was 3.58% in test [1]; -1.35% in test [2]; -2.36% in [3]; 3.59% in test [4]; 3.13% in [5]; 0.42% in test [6]. In addition, the inhibition in [7] is 3.48%; in test [8] it was -8.25%; in test [9] it was -2.19%; in test [10], 2.43%; in test [11], -6.06%; in [12], -0.3%. Further, the inhibition in [13] was found to be 0.84%; in test [14], 2.78%; in [15], 4.35%; in [16], 3.83%; in test [17], 5.27%; in [18] it was 6.3%. The inhibition in test [19] was found to be 5.49%; in [20], 4.76%.
Take `COc1cccc(-n2ncc3c(N/N=C/c4ccc(C)cc4)ncnc32)c1`: the inhibition is 6.67% in test [1]; -3.85% in [2]; -1.68% in test [3]; 5.44% in test [4]; 7.64% in test [5]; 1.43% in [6]. The inhibition in [7] was 5.9%; in test [8], -1.45%; in test [9], 3.16%; in test [10], 3.47%; in [11], 1.5%; in [12] it was 0.29%. The inhibition was -0.22% in test [13]; -0.43% in test [14]; 23.1% in test [15]; 12% in test [16]; 9.99% in test [17]; 6.84% in [18]. For the same compound, the inhibition came to 9.36% in [19] and 5.66% in [20].
`NS(=O)(=O)c1ccc(Nc2cc(-c3cccc(O)c3)n[nH]2)cc1`: the inhibition in test [1] is 3.15%; in [2], -3.05%; in test [3], -2.8%; in test [4], 4.26%; in [5] it was 7.56%; in test [6], 2.48%. Also, the inhibition in test [7] was 4.98%; in test [8], -1.18%; in test [9], -1.14%; in test [10] it was 1.67%; in test [11] it was -2.64%; in [12] it was 0.05%. The inhibition is -0.8% in test [13]; 2.68% in test [14]; 3.26% in test [15]; 2.32% in test [16]; 2.31% in [17]; 4.33% in test [18]. The inhibition was 5.24% in test [19] and 6.1% in test [20].
